The text below walks through data of PubChem BioAssay AID720690 (Broad Institute, 2013).

Entries with a potency or affinity are not part of this list. Calls of active or inactive are those of the source.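 The calls were made as follows: active = every repeat run showing a signal drop whose fitted half-maximal concentration is at most twice the top tested concentration; inconclusive = repeat runs disagree, or flat partial drop, or poor fit; inactive = the rest.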

The experiment in a line: general mammalian cell viability loss – activator set, cherry-pick, cytotoxicity control for miR-122 modulator project, dose response (AID 720690). To be noted: HEK293T viability, CellTiter-Glo luminescence, 48 h; series mostly up to 26 µM. In general terms: ATP-based viability assays read luminescence as a measure of living cells.
In the case of `CC(=O)N1[C@H](CNC(=O)C2CC2)[C@H](c2ccc(-c3cccc(F)c3)cc2)[C@@H]1CO`, the molecule was classed as inactive.

Regarding `CCCC(=O)Nc1ccc2c(c1)C(=O)N(C)[C@@H]1CC[C@H](CC(=O)NCc3cccc(F)c3)O[C@H]1CO2`, the result was inactive.

Take `CC(=O)Nc1ccc2c(c1)C(=O)N(C)[C@@H]1CC[C@H](CC(=O)NC3CCCCC3)O[C@H]1CO2`: the molecule was called inactive.

In the case of `COCC(=O)Nc1ccc2c(c1)C(=O)N(C)[C@@H]1CC[C@H](CC(=O)Nc3cn(C)nc3C)O[C@H]1CO2`, the molecule was classed as inactive.

Regarding `COc1ccc(-c2c(C(C)=O)c(C)nc3sc4c(c23)NC(c2ccccc2)NC4=O)cc1` (stereo not drawn), the molecule was called inactive.

Regarding `COC(=O)C[C@@H]1CC[C@@H]2[C@H](COc3ccc(NC(=O)Nc4cccc(F)c4)cc3C(=O)N2C)O1`, the molecule was classed as inactive.

In the case of `C/C=C/c1ccc([C@H]2[C@H](CO)N[C@H]2CN(C)S(=O)(=O)c2ccccc2)cc1`, the result was inactive.

In the case of `CNC(=O)C[C@@H]1CC[C@@H]2[C@@H](COc3ccc(NC(=O)c4ccccc4OC)cc3C(=O)N2C)O1`, the outcome was inactive.

In the case of `Cc1ccc(-c2ccc3c(c2)O[C@H](CN(C)C(=O)CC2CC2)[C@H](C)CN([C@@H](C)CO)S3(=O)=O)cc1`, the result was inactive.

`CC(C)C#Cc1ccc2c(c1)O[C@H](CN(C)C(=O)c1ccncc1)[C@H](C)CN([C@@H](C)CO)S2(=O)=O`: the call was inactive.

On to `CN1C(=O)c2cc(NC(=O)c3cccs3)ccc2OC[C@@H]2O[C@@H](CC(=O)N3CCOCC3)CC[C@H]21`, for which the result was inactive.

Regarding `Cn1c(-c2ccc(N)cc2)nc2ccccc21`, the molecule was called inactive.

Consider `C/C=C/c1ccc([C@H]2[C@@H](CO)N[C@@H]2CN(CC(C)C)C(=O)c2ccccn2)cc1`, for which the molecule was classed as inactive.
